High-throughput results as filed in PubChem BioAssay.
IL-1B inflam inh = inhibitors of inflammasome signaling (IL-1 beta secretion) | activity change, % at 57.5 µM | THP-1 LPS/ATP IL-1B secretion, AlphaLISA, 16 h; hits give low values | AID 743279 | 360,000 tested, 4.7% active; in the data active = activity change below about -50%; inconclusive = mostly about -30% to -49%; note: % is set by controls: 0 for no effect and ±100 for the full control effect
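Secreted IL-1B measured by AlphaLISA bead assay after 16 h compound exposure of THP-1 cells; compounds (final up to 57.5 uM) added 1 h before LPS (250 ng/mL) and ATP (1.25 mM) stimulation; lower signal means less secretion.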
D3 ag = agonists of human D3 dopamine receptor | D3R DiscoveRx beta-arrestin cells, luminescence, 90 min | max activation, % | 410,000 tested, 0.58% active; in the data active = max activation above about 30%; note: 0% is about no effect
Target sequence (P35462 whole entry, looked up): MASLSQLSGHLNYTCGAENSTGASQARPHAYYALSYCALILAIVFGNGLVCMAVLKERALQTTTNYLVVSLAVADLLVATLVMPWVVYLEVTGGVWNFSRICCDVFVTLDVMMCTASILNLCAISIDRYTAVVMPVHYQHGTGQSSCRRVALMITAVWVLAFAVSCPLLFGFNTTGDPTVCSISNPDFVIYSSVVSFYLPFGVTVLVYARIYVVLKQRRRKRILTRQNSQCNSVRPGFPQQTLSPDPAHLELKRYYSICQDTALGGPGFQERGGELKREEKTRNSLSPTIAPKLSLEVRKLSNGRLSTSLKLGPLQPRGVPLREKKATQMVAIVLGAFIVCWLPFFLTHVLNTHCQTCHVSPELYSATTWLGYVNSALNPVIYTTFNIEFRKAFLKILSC
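Cells at 1500/well, incubated overnight, then treated with pinned compounds (dopamine as control) for 90 min at 37 degrees C. DiscoveRx reagent added for 30 - 60 minutes at room temperature; luminescence read.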
DRD3 antagonist = D3 dopamine receptor (human) antagonism | max response, negative = inhibition, % | 360,000 tested, 2.5% active | P35462 | D3R cells, DiscoveRx beta-arrestin luminescence, antagonist mode; hits give low values; in the data active = max response below about -50%; inconclusive = no clear call, values can overlap the other calls; note: % is set by controls: 0 for no effect and ±100 for the full control effect
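Cells plated overnight at 1500 cells/well, then exposed to library compounds with dopamine controls for 90 minutes at 37 degrees C. DiscoveRx reagent added for 30–60 minutes at room temperature; luminescence read, quantitative HTS format.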
ATXN2 expr inh = inhibitors of ATXN2 expression; HEK-293 ATXN2-luciferase reporter, luminescence, 24 h; Potency, µM (top dose mostly 57 µM), for the others: at the top dose activity change, negative = inhibition, usual class: inhibitors; 360,000 tested, 0.72% active; AID 1745845; note: potency is the fitted concentration of half-maximal effect; % is set by controls: 0 for no effect and ±100 for the full control effect; nearly all actives have a fitted effect of over 55% in size
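ATXN2-luciferase reporter cells (luciferase flanked by upstream and downstream ATXN2 gene portions) were treated 24 h at 37 °C with compounds at up to 57 uM. SteadyGlo luminescence gave expression; GF-AFC fluorescence gave viability.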
Integrin act MD = integrin-mediated muscular dystrophy alleviation activation. alpha7betagal myoblasts, beta-gal FDG fluorescence, 48 h. Potency, µM (titrated, usually from 38.3 µM), without a hit: top-dose activation, usual class: activators. 350,000 tested, 0.064% active. AID 624291;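 note: potency is the fitted concentration of half-maximal effect; 100% = response of the positive control SU9516; nearly all actives have a fitted effect of over 60% in size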
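alpha7betagal+/- myoblasts (passage 13, 250/well) treated 48 h at 37C with compounds at 1:260 dilution of DMSO stock. Lysed, then beta-galactosidase activity read as FDG fluorescence (ex 480/em 540) after 30 min, with pre-read for autofluorescence.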
S2 tox = viability counter-screen for ATXN expression inhibitors; Potency, µM (titrated, usually from 56.7 µM), hits mostly cytotoxic; S2 cells (HEK-293 line with an ATXN2-luciferase reporter) viability, CellTiter-Fluor protease fluorescence, 24 h; 400,000 tested, 0.49% active; note: potency is the fitted concentration of half-maximal effect; nearly all actives have a fitted effect of over 40% in size
Numbers without * were called inactive; i = inactive; u = inconclusive; x = no result given; ! = not active in a repeat; [ ] = remark or other dose. Shown are actives, neighbours in structure and some others; about 7% of the full set was active somewhere. Unless noted, calls come from the whole dose curve; as a rule, active = well fitted curve in the direction sought with a large enough effect; inconclusive = small, poorly fitted or top-dose-only effect, or another doubt; inactive = no such curve, though single readings can be large; an effect the other way counts as inactive or inconclusive.

SMILES | IL-1B inflam inh | D3 ag | DRD3 antagonist | ATXN2 expr inh | Integrin act MD | S2 tox
Cc1ccc(CNC(=O)c2ccc(CS(=O)(=O)Cc3ccc(F)cc3)o2)cc1 | x | -5 | x | -13% | x | i
CC(=O)Nc1ccc(OCC(O)CN2CCN(c3cc(Cl)ccc3C)CC2)cc1 (stereo not drawn) | -28 | -58 | -10 | -22% | 4% | i
CCCCNC(=S)Nc1ccc(F)cc1 | 5 | 5 | 9 | -5% | -22% | i
COc1ccc(CN(C)C(=O)c2cccc(S(=O)(=O)NCc3ccccc3)c2)cc1F | 9 | -7 | 7 | x | 7% | i
COc1ccc(-c2[nH][nH]c(=O)c2NC(=O)c2ccc(C)cc2)cc1 | 38 | -11 | -85* | 12% | x | i
Cc1ccc(Nc2cc(C)nc(-c3ccccc3O)n2)cc1 | -13 | 9 | 35 | 40% | 19% | u
Cc1ccc(-c2csc3ncnc(Oc4ccc5c(C)cc(=O)oc5c4)c23)cc1 | 28 | 6 | -4 | -8% | 18% | i
CCCCN(C)CCN1C(=O)C2C(C(=O)Nc3ccc(C)cc3)C3C=CC2(O3)C1C(=O)NC1CCCCC1 (stereo not drawn) | -54* | 1 | -5 | -19% | -5% | i
CN(C(=O)CSc1nnc(Nc2ccccc2)s1)c1c(N)n(Cc2ccccc2)c(=O)[nH]c1=O | 1 | 5 | 9 | -13% | -12% | i
COc1ccc(S(=O)(=O)NCc2ccc(C(=O)NCCCN3CCCC(C)C3)cc2)cc1 (stereo not drawn) | -52* | -18 | -30 | 1% | u | i
FC(F)(F)c1cccc(NC(=S)NCc2ccccc2)c1 | -2 | -5 | 56 | -10% | 7% | i
O=C(N/N=C/c1ccccn1)c1sc2ccccc2c1Cl | 202 | -16 | -16 | x | -58% | u
C#CCN(C[C@@H]1[C@@H](OC(=O)NCc2ccc(OC)c(OC)c2)[C@@H](OC(=O)NCc2ccc(OC)c(OC)c2)Cn2c(=O)n(CCCCCC)c(=O)n21)S(=O)(=O)c1ccc(C)cc1 | -3 | 5 | 14 | 6% | -13% | i
CCCc1ccc(S(=O)(=O)N2CCC(c3nnnn3-c3ccc(OC)cc3)CC2)cc1 | x | 10 | x | x | x | x
CCN1CCN(C(=O)c2ccc3c(c2)N(Cc2ccccc2F)C(=O)c2ccccc2S3(=O)=O)CC1 | 8 | -18 | -61* | 6% | 8% | i
Cc1nc(-c2ccccc2)sc1C(=O)/C=C/c1ccc(Cl)cc1 | -86* | 0 | -10 | u | 11% | i
Cc1cc(NC(=O)CSCC(=O)OCC(=O)Nc2cc(C)c(C)cc2[N+](=O)[O-])no1 | -4 | -16 | -10 | 1% | 0% | i
COc1cc(C2C3CN(C)CC=C3C(C#N)=C(N)C2(C#N)C#N)ccc1OC(C)C (stereo not drawn) | -11 | -10 | u | -3% | -42% | i
CCOC(=O)c1ccc(-n2c(=O)[nH]c3ccccc3c2=O)cc1 | -60* | 9 | -9 | 9% | -2% | u
COc1ccccc1CNC(=O)Nc1nc(C(N)Cc2ccc(Cl)cc2)cs1 (stereo not drawn) | -13 | 3 | 11 | u | x | 32µM*
COc1ccc(CNc2nc3ccccc3n2Cc2ccc(Cl)cc2)cc1OC | -89* | -15 | 9 | -26% | 1% | i
CCOc1ccc(/C=C2\CCC(C3CCCC3)C2=O)cc1 (stereo not drawn) | -4 | 6 | 5 | 47% | u | i
COc1ccc(OCC(O)Cn2c(=N)n(CCN3CCCCC3)c3ccccc32)cc1 (stereo not drawn) | -57* | 1 | -8 | -33% | -52% | u
CCNC(=O)C1CCCN(c2ncnc3onc(C)c23)C1 (stereo not drawn) | x | 7 | x | -5% | x | i
O=C(NCc1cccc(Cl)c1)c1ccc(CS(=O)Cc2ccc(Cl)cc2)o1 (stereo not drawn) | -74* | -6 | -3 | 3% | 24% | i
SMILES | IL-1B inflam inh | D3 ag | DRD3 antagonist | ATXN2 expr inh | Integrin act MD | S2 tox
COc1ccc(N2CC(O)(c3ccc(OC(F)F)cc3)[N+]3=C2CCCC3)cc1 (stereo not drawn) | -54* | -14 | -50* | -6% | -54% | i
Cc1nn(-c2ccccc2)c(Cl)c1/C=N/Nc1nc2ccccc2[nH]1 | -5 | -4 | -4 | 12% | -23% | i
CCOc1cc(/C=C(/C#N)c2nc3ccccc3[nH]2)ccc1Oc1ccc([N+](=O)[O-])cn1 | u | 4 | -25 | u | u | u
O=C(C=Cc1ccccc1F)c1ccccc1 | -65* | 0 | -26 | u | x | x
Cc1cc(C)n(CCCNCC(O)c2ccccc2)n1 (stereo not drawn) | 17 | -27 | -64*! | -5% | -2% | i
OCCCNc1ncnc2sc(-c3ccccc3)cc12 | -68* | -3 | -1 | -19% | 9% | i
CCOc1cc(CNCCSc2nnnn2C)cc(Br)c1OCc1ccc(F)cc1 | -87* | -22 | 10 | u | u | u
O=C(C(=O)N1CCOCC1)c1cn(CCOc2ccccc2)c2ccccc12 | 12 | 3 | -23 | -10%[2.22 µM] | -11% | u
COc1cc(C2c3cc(O)c(OC)cc3CC(C(=O)O)C2CO)ccc1O (stereo not drawn) | 9 | 71* | 4 | 6% | 0% | i
O=C(COc1ccccc1)NC1CCS(=O)(=O)C1 (stereo not drawn) | 1 | 1 | -5 | x | u | i
O=C(NC(Cc1ccccc1)C(=O)N1CCc2ccccc2C1)c1ccccc1 (stereo not drawn) | -27 | 4 | 37 | 2% | 3% | i
O=C(COC(=O)c1ccc([N+](=O)[O-])o1)Nc1ccc(N2CCOCC2)cc1 | -14 | -3 | 2 | 8% | 0% | i
S=C(NCc1ccncc1)Nc1ccc(Cl)cc1Cl | 22 | 3 | 14 | -17% | 10% | i
CCOC(=O)C1CCN(C(=O)C2CCCN(c3ncnc4c3nc3n4CCCCC3)C2)CC1 (stereo not drawn) | -5 | -3 | 17 | x | -21% | i
CCOC(=O)c1[nH]ncc1CN1CCC(Cc2cccc(OC)c2)(C(=O)OCC)CC1 | 11 | 1 | 28 | x | 16% | i
Fc1ccc(NC(=S)NCCc2ccccc2)c(F)c1F | -65* | -8 | 16 | 11% | -40% | i
c1ccc(COc2ccc(OCCCCN3CCCCC3)cc2)cc1 | -58* | -17 | -72* | 4% | -55% | u
Cc1csc(NC(=O)C2CC(=O)N(Cc3ccco3)C2)n1 (stereo not drawn) | 23 | 9 | 4 | 7% | -4% | i
O=C(CC1SC(=Nc2ccc(OC(F)F)cc2)N(CCN2CCOCC2)C1=O)Nc1ccc(F)cc1F (stereo not drawn) | -63* | 9 | 7 | 1% | -29% | i
